Assay [1] in a line: BSK_CASM3C_SRB: Viability Assessment in the BioMAP Diversity Plus: CASM3C Assay (AID 2283050).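 Further: cells exposed to compound for 24 h.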 The following applies: primary human coronary artery smooth muscle cells.
Read-out in assay [2]: Thrombomodulin, THBD (gene 7056)
Description: BSK_CASM3C_Thrombomodulin: BioMAP Diversity Plus: CASM3C Assay for Thrombomodulin Biomarker Activity (AID 2283051).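 Further: thrombomodulin protein level measured by ELISA 24 h after dosing.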 The note with it: primary human coronary artery smooth muscle cells; actives raise or lower the signal.

Read-out in assay [3]: Tissue Factor, F3 (gene 2152)
Description: BSK_CASM3C_TissueFactor: BioMAP Diversity Plus: CASM3C Assay for Tissue Factor Biomarker Activity (AID 2283052).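 Further: cell surface tissue factor protein level read by ELISA.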 The following applies: primary human coronary artery smooth muscle cells; actives raise or lower the signal.

Read-out in assay [4]: Urokinase-type plasminogen activator receptor (uPAR), PLAUR (gene 5329)
Description: BSK_CASM3C_uPAR: BioMAP Diversity Plus: CASM3C Assay for Urokinase-type plasminogen activator receptor (uPAR) Biomarker Activity (AID 2283054).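 Further: cell-surface uPAR protein level quantified by ELISA.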 The note with it: primary human coronary artery smooth muscle cells; actives raise or lower the signal.

Read-out in assay [5]: Vascular cell adhesion molecule 1 (VCAM1), VCAM1 (gene 7412)
The assay can be described thus: BSK_CASM3C_VCAM1: BioMAP Diversity Plus: CASM3C Assay for Vascular cell adhesion molecule 1 (VCAM1) Biomarker Activity (AID 2283055).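 Further: VCAM-1 protein level quantified by ELISA on the cells.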 The note with it: primary human coronary artery smooth muscle cells; actives raise or lower the signal.

Read-out in assay [6]: Collagen III, COL3A1 (gene 1281)
The assay can be described thus: BSK_hDFCGF_CollagenIII: BioMAP Diversity Plus: hDFCGF Assay for Collagen III Biomarker Activity (AID 2283056). The note with it: primary human foreskin fibroblasts; actives raise or lower the signal. The method in brief: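 Cells: human foreskin fibroblasts, primary. Dosing followed by 24 h incubation, then ELISA for collagen III. Both increases and decreases scored relative to DMSO.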

Read-out in assay [7]: Epidermal growth factor receptor (EGFR), EGFR (gene 1956)
The assay can be described thus: BSK_hDFCGF_EGFR: BioMAP Diversity Plus: hDFCGF Assay for Epidermal growth factor receptor (EGFR) Biomarker Activity (AID 2283057). The note with it: primary human foreskin fibroblasts; actives raise or lower the signal. A digest of the protocol:
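hDFCGF system, primary human foreskin fibroblasts; compound 24 h; EGFR measured by ELISA; DMSO = negative control/baseline; bidirectional fitting.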

Read-out in assay [8]: Interleukin-8 (IL8), CXCL8 (gene 3576)
The assay can be described thus: BSK_hDFCGF_IL8: BioMAP Diversity Plus: hDFCGF Assay for Interleukin-8 (IL8) Biomarker Activity (AID 2283058). The note with it: primary human foreskin fibroblasts; actives raise or lower the signal. The method in brief: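 IL-8 levels from compound-treated primary human fibroblasts were read by ELISA at 24 h, with DMSO serving as baseline for bidirectional fitting.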

Assay [9] is described as follows: BSK_hDFCGF_Proliferation: Cell Proliferation Assessment in the BioMAP Diversity Plus: hDFCGF Assay (AID 2283059).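 Further: curves fitted for both rise and fall of signal versus DMSO baseline.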 The following applies: primary human foreskin fibroblasts. A digest of the protocol: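 Steps: dose primary human dermal fibroblasts (foreskin); […] fix in 10% TCA; stain with 0.1% SRB; read 560 nm; fit gain or loss of signal against DMSO.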

Read-out in assay [10]: Macrophage colony-stimulating factor (MCSF), CSF1 (gene 1435)
The assay can be described thus: BSK_hDFCGF_MCSF: BioMAP Diversity Plus: hDFCGF Assay for Macrophage colony-stimulating factor (MCSF) Biomarker Activity (AID 2283060). The note with it: primary human foreskin fibroblasts; actives raise or lower the signal. The method in brief: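 M-CSF levels, determined by ELISA, are taken at 24 h after dosing human skin fibroblasts. Responses in either direction are fitted with DMSO serving as the baseline.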

Assay [11] is described as follows: BSK_hDFCGF_SRB: Viability Assessment in the BioMAP Diversity Plus: hDFCGF Assay (AID 2283061).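 Further: cells exposed to compound for 24 h before the read.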 The following applies: primary human foreskin fibroblasts. The method in brief: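 Cells were dosed with test chemical, cultured 24 h, fixed with 10% TCA, then stained with 0.1% SRB and read at 560 nm. The fibroblasts were human foreskin primary cells, and DMSO served as baseline.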

Read-out in assay [12]: TIMP metallopeptidase inhibitor 1 (TIMP1), TIMP1 (gene 7076)
The assay can be described thus: BSK_hDFCGF_TIMP1: BioMAP Diversity Plus: hDFCGF Assay for TIMP metallopeptidase inhibitor 1 (TIMP1) Biomarker Activity (AID 2283062). The following applies: primary human foreskin fibroblasts; actives raise or lower the signal. The method in brief:
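Fibroblasts from human foreskin are treated with test chemical and harvested at 24 h. TIMP-1 is quantified by ELISA, and gain or loss of signal is scored against DMSO.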

Read-out in assay [13]: Monokine induced gamma interferon (MIG), CXCL9 (gene 4283)
The assay can be described thus: BSK_hDFCGF_MIG: BioMAP Diversity Plus: hDFCGF Assay for Monokine induced gamma interferon (MIG) Biomarker Activity (AID 2283063). The note with it: primary human foreskin fibroblasts; actives raise or lower the signal. A digest of the protocol: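 MIG signal, determined by ELISA, reflects 24 h chemical exposure of human skin primary fibroblasts. DMSO serves as negative control and baseline.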

Read-out in assay [14]: Matrix Metallopeptidase 1 (MMP1), MMP1 (gene 4312)
Description: BSK_hDFCGF_MMP1: BioMAP Diversity Plus: hDFCGF Assay for Matrix Metallopeptidase 1 (MMP1) Biomarker Activity (AID 2283064). The following applies: primary human foreskin fibroblasts; actives raise or lower the signal. A digest of the protocol: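 Primary human foreskin fibroblasts exposed to chemicals for 24 h; MMP1 measured by ELISA. Cytotoxicity tracked by SRB staining in parallel cultures; bidirectional fit relative to DMSO.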

Read-out in assay [15]: Vascular cell adhesion molecule 1 (VCAM1), VCAM1 (gene 7412)
Description: BSK_hDFCGF_VCAM1: BioMAP Diversity Plus: hDFCGF Assay for Vascular cell adhesion molecule 1 (VCAM1) Biomarker Activity (AID 2283065).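 On AC50: VCAM-1 protein level quantified by ELISA after 24 h chemical exposure.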 The following applies: primary human foreskin fibroblasts; actives raise or lower the signal. The method in brief: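 Cells are dosed, cultured for 24 h, then VCAM-1 is quantified by ELISA; signal increases and decreases are both fitted relative to DMSO.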

Read-out in assay [16]: Interferon-gamma inducible Protein 10 (IP10), CXCL10 (gene 3627)
Description: BSK_KF3CT_IP10: BioMAP Diversity Plus: KF3CT Assay for Interferon-gamma inducible Protein 10 (IP10) Biomarker Activity (AID 2283068). The following applies: primary human keratinocytes with fibroblasts; actives raise or lower the signal. A digest of the protocol:
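KF3CT co-culture (keratinocytes + foreskin fibroblasts), 24 h compound, IP-10 by ELISA; bidirectional fit vs DMSO baseline.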

Assay [17] in a line: BSK_KF3CT_SRB: Viability Assessment in the BioMAP Diversity Plus: KF3CT Assay (AID 2283069).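 Further: total protein by sulforhodamine B staining as a cytotoxicity measure; fitted for both signal gain and loss against DMSO baseline.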 The following applies: primary human keratinocytes with fibroblasts. The method in brief: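 Human keratinocyte and foreskin fibroblast co-culture exposed to chemical for 24 h. Total protein measured in parallel cultures by 0.1% sulforhodamine B staining after 10% TCA fixation, read at 560 nm; bidirectional fit relative to DMSO.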

Read-out in assay [18]: Plasminogen activator inhibitor-1 (PAI1), SERPINE1 (gene 5054)
Description: BSK_hDFCGF_PAI1: BioMAP Diversity Plus: hDFCGF Assay for Plasminogen activator inhibitor-1 (PAI1) Biomarker Activity (AID 2283066). The note with it: primary human foreskin fibroblasts; actives raise or lower the signal. A digest of the protocol: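 Primary dermal fibroblasts (human foreskin), hDFCGF system; compound 24 h; PAI-1 by ELISA; bidirectional fit vs DMSO control.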

Read-out in assay [19]: Intercellular Adhesion Molecule 1 (ICAM1), ICAM1 (gene 3383)
Description: BSK_KF3CT_ICAM1: BioMAP Diversity Plus: KF3CT Assay for Intercellular Adhesion Molecule 1 (ICAM1) Biomarker Activity (AID 2283067). The note with it: primary human keratinocytes with fibroblasts; actives raise or lower the signal. A digest of the protocol:
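Dose the keratinocyte/fibroblast co-culture, wait 24 h, measure ICAM-1 by ELISA, then fit increases or decreases against DMSO. Cytotoxicity is checked in parallel cultures by SRB total-protein staining.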

SMILES strings stand for the structures. Active and inactive are the calls of the source. How the source made its calls: active means hit-call score of the fitted dose curve at least 0.9, where 1 is the maximum; inactive means score below 0.9.

Regarding `CCCN(CCOc1c(Cl)cc(Cl)cc1Cl)C(=O)n1ccnc1`, the result in assay [1], in assay [3], in [4], in assay [5], in assay [7] and in [8] was inactive. Also, the outcome in [12], in [13], in assay [14], in [15], in assay [16] and in [17] was inactive. Besides, the half-maximal activity concentration (AC50) was 3.97 µM (active) in assay [2]; 31.1 µM (active) in assay [6]; 21 µM (active) in [9]; 23.8 µM (active) in assay [10]; 16 µM (active) in assay [11].
As for `CC(C)(C)C(O)C(Oc1ccc(Cl)cc1)n1cncn1` (centres undefined), the result in assay [1], in assay [2], in assay [3], in [4], in assay [5] and in assay [6] was inactive. Besides, the outcome in assay [7], in assay [8], in assay [10], in assay [11], in assay [12] and in assay [13] was inactive. In addition, the result in [14], in [15], in assay [18], in [19], in assay [16] and in assay [17] was inactive.
Regarding `CNC(=O)Oc1cccc(N=CN(C)C)c1`, the result in [1], in assay [2], in assay [3], in [4], in assay [5] and in assay [6] was inactive. Besides, the result in assay [7], in assay [8], in assay [11], in [12], in [14] and in [16] was inactive. Further, the outcome in [17] was inactive. For the same compound, the AC50 is 24.2 µM (active) in [9], 15.9 µM (active) in assay [10], 15.4 µM (active) in assay [13] and 8.35 µM (active) in assay [15].
`Clc1ccccc1-c1nnc(-c2ccccc2Cl)nn1`: the outcome in assay [1], in assay [2], in assay [3], in [4], in assay [5] and in assay [7] was inactive. For the same compound, the result in assay [8], in assay [9], in assay [10], in [11], in assay [12] and in assay [13] was inactive. Moreover, the outcome in assay [14], in [15], in [19], in assay [16] and in [17] was inactive. Also, the half-maximal activity concentration (AC50) in assay [6] is 3 µM (active).
Take `COP(=S)(OC)Oc1ccc(SC)c(C)c1`: the outcome in assay [1], in [2], in assay [3], in assay [4], in assay [5] and in assay [6] was inactive. Also, the outcome in assay [7], in [8], in assay [9], in assay [10], in assay [11] and in assay [12] was inactive. Further, the outcome in [13], in assay [15], in assay [16] and in [17] was inactive. In addition, in [14], the half-maximal activity concentration (AC50) is 9.5 µM (active).
For `O=[N+]([O-])/N=C1\NCCN1Cc1ccc(Cl)nc1`, the result in [1], in assay [2], in assay [3], in assay [4], in assay [5] and in assay [6] was inactive. Moreover, the result in [7], in assay [8], in [9], in assay [10], in assay [11] and in [12] was inactive. The outcome in assay [13], in assay [14], in [15], in [16] and in assay [17] was inactive.

Usually AC50 stands for the midpoint of the concentration-response curve, whichever way the signal moves.

These data come from PubChem BioAssay (EPA / NIEHS).
